# Rows were chosen to be rich in hits. Some 0.44% of all compounds tested hit in one or more screens of this group.
# YopH PTP inh: YopH (Yersinia) phosphatase inhibition; fluorescence Ex485/Em525; inhibition, % (no concentration beside the values); 140,000 compounds, 0.16% hits; AID 898; in the data active = inhibition above about 50%
# RmlCD inh mix: inhibitors of RmlC and RmlD coupled enzymes. RmlC/RmlD coupled enzyme inhibition, 384-well mixture HTS. inhibition, % at 5.5 µM. 110,000 compounds, 0.39% hits. AID 1532; in the data active = inhibition above about 30%, passing the limit was not always enough
# RmlCD fluor art: shows fluorescent artifact in RmlC/RmlD assay, dose-response counter-screen; shares compounds with RmlCD inh mix; calls only; 360 compounds, 96% hits; RmlC/RmlD assay fluorescence artifact counter-screen; call rule not given here;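 also: compound alone with no enzyme and no substrates present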
# Numbers without * were called inactive; i = inactive; nt = no result shown; + = active, no number.
SMILES,YopH PTP inh,RmlCD inh mix,RmlCD fluor art
COCCN(CCOC)C(=O)c1cc2c(=O)n3ccccc3nc2s1,-39.3,115.1*,+
CC[C@@]1(O)C(=O)OCc2c1cc1n(c2=O)Cc2cc3c(N)cccc3nc2-1,nt,13.2,nt
COc1ccc(/C=N/NC(=O)Nc2cccc3nsnc23)c(OC)c1,-21.6,38.7*,+
COc1cc(NC(=O)c2ccco2)c(OC)cc1NC(=O)c1cc(OC)c(OC)c(OC)c1,-7.5,2.1,nt
Fc1ccc(/C=N/Nc2ccccn2)cc1,-10.1,nt,nt
Cc1cc2c(C)c(C)c(=O)[nH]c2cc1N,-6.6,45.2*,+
COc1ccc2cc(CN(Cc3cccs3)Cc3nnnn3Cc3ccccc3)c(=O)[nH]c2c1,-9.6,0.4,nt
CC(C)C(NC(=O)c1ccccc1)c1nnc(SCC(=O)Nc2nccs2)n1C (centres undefined),-100.9,-7.3,nt
c1ccc2cc(-c3cc4ccccn4c3)ccc2c1,-48.3,90.7*,+
O=C1NCCCC2c3c(cc(Br)c(O)c3Br)OC12N1CCOCC1 (centres undefined),-50.8,-5.4,nt
CCOc1ccc(C2C(C#N)=C(N)SC(N)=C2C#N)cc1OC,-31.5,-2.4,nt
CCCCOc1ccc(C2OC34CCCCC3C(C#N)(C#N)C2(C#N)C(=N)O4)cc1 (centres undefined),-25.0,161.0*,+
Cc1cc(C)n(C(=O)CNC(=O)COc2ccccc2)n1,-23.0,42.5,nt
CCC(C)NS(=O)(=O)c1ccc(NC(=O)c2c(-c3ccccc3)noc2C)cc1 (centres undefined),-57.5,-10.6,nt
C#CCSc1nnc(-c2sc(-c3ccccc3)nc2C)n1C,-35.9,11.1,nt
CCOC(=O)c1sc2nc(C(C)C)c3c(c2c1N)CC(C)(C)OC3,-10.5,18.6,nt
COc1ccc(Cn2c(SC)nc3ccccc32)cc1[N+](=O)[O-],-23.6,10.4,nt
O=C(Nc1sc2c(c1C(=O)O)CCC2)c1ccco1,-61.1,15.2,nt
CC(C)(C)c1ccc(OCC(=O)N/N=C/c2ccsc2)cc1,-37.5,nt,nt
CCC12OC(=N)C(C#N)(C1C)C(C#N)(C#N)C(c1ccccc1)O2 (centres undefined),-13.3,nt,nt
Cc1cccc(OCCC(=O)NCC(=O)Nc2cccc(C)c2C)c1,-18.3,nt,nt
COc1ccc(/C=C/C(=O)c2ccc(NC(=O)c3cccs3)cc2)cc1OC,-25.5,21.3,nt
COc1ccc2cc(CN(Cc3cccnc3)Cc3nnnn3Cc3ccccc3)c(=O)[nH]c2c1,-34.9,32.7*,i
COc1cc2c(cc1OC)-c1cc(OCCN3CCOCC3)nc(=O)n1CC2,-57.3,61.1*,+
CCOc1cc(NC(=O)c2ccco2)c(OCC)cc1NC(=O)c1cc(OC)c(OC)c(OC)c1,-24.2,+,+
SMILES,YopH PTP inh,RmlCD inh mix,RmlCD fluor art
Cc1ccc(NC(=O)C2CCCN2S(=O)(=O)c2ccc(F)cc2)c(C)c1 (centres undefined),-39.9,-4.7,nt
CC(CCc1ccccc1)NC(=O)C1CCN(S(=O)(=O)N2CCCCC2)CC1 (centres undefined),-34.5,-11.7,nt
FC(F)Oc1ccc(NC(=S)NCc2ccccc2)cc1,-21.2,nt,nt
CCCOc1ccc(/C=C/C(=O)Nc2ccc([N+](=O)[O-])cc2C)cc1,-45.3,-15.1,nt
CC(Cc1ccccc1)NC(=O)CSc1nc2nc3c(cc2c(=O)n1-c1ccccc1)COC(C)(C)C3 (centres undefined),2.3,8.2,nt
O=c1cc(C(F)(F)F)c2sc(N3CCCCC3)nc2[nH]1,-45.6,64.8*,+
CCOC(=O)c1nn(-c2ccccc2)c(C#N)c1NC(=O)c1nn(CC)cc1Br,-25.5,-6.8,nt
O=C(Cc1ncc(C(F)(F)F)cc1Cl)N1CCN(c2ccc(F)cc2)CC1,-16.2,-10.2,nt
COC(=O)c1ccc(-c2cc(C(=O)O)c3cc4c(cc3n2)OCCO4)cc1,-63.3,47.5*,+
O=c1c2ccccc2[se]n1-c1ccccc1,-23.1,57.1*,+
Cc1ccc(-c2nnc(SCC(=O)n3c4c(c5ccccc53)CCCC4)o2)cc1,-17.1,nt,nt
Cc1[nH]c2ccccc2c1C(=O)CSc1nc2ccccc2c(=O)n1CCCN1CCOCC1,-5.0,3.6,nt
COc1cc(NC(=O)c2ccc3c(c2)OCO3)c2ncccc2c1,-31.8,-17.3,nt
Cc1cc(-c2ccco2)c(C#N)c2nc3ccccc3n12,-11.7,-7.9,nt
O=C(Nc1sc2c(c1C(=O)NC1CC1)CCCCCC2)c1ccco1,-11.5,+,+
O=C1CCC(=O)N1c1nc2nc(-c3ccccc3)cc(-c3ccccc3)n2n1,-35.7,103.4*,+
CCOc1ccc(C2OC34CCCCC3C(C#N)(C#N)C2(C#N)C(=N)O4)cc1OC (centres undefined),-23.2,+,+
Cc1ccc(C2OC34CCCCCC3C(C#N)(C(=N)O4)C2(C#N)C#N)cc1 (centres undefined),-8.3,nt,nt
CC[C@@]1(O)C(=O)OCc2c1cc1n(c2=O)Cc2cc3c(CN(C)C)c(O)ccc3nc2-1,nt,38.0*,+
COc1ccc(CNC(=O)c2ccc(N3CCC4(CC3)CC(c3ccc(Cl)cc3)=NO4)c(N)c2)cc1,nt,-34.0,nt

# Screening results from PubChem BioAssay.
